Here are results for 99 molecules from PubChem BioAssay AID431 (Sanford-Burnham Center for Chemical Genomics, 2006).

About 1,100 (1.7%) of roughly 63,000 compounds were called active.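 Rule for the calls: active = compounds whose percent cytotoxicity in the single-dose primary screen, scaled between solvent and toxic-drug controls, exceeds 50; inactive = the rest.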 Shown is part of a subset that was picked to be rich in actives. Potency and affinity values are given separately.

The nature of this experiment: cytotoxicity in KRAS-transformed pancreatic duct cells, primary screen, cell-based, fluorescence, HTS (AID 431).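 Note: 0% = DMSO solvent wells and 100% = doxorubicin-treated wells.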 Conditions: HPDE-C7K KRASV12 cells, Alamar Blue viability, 48 h; at 10 µM; active compounds read high. On the technique in general: Alamar Blue is a resazurin reagent that responds to reducing activity.
Take `c1ccc(-c2nc(N3CCN(c4ccccc4)CC3)nc(-n3ccnc3)n2)cc1`: the cytotoxicity was 30.8% (inactive). On to `COc1cc2c(cc1NC(=O)CN1C(=O)NC3(CCc4ccccc43)C1=O)oc1ccccc12` (centres undefined), for which the cytotoxicity is 55% (active). For `Cc1ccc(Cl)cc1N1CCN(S(=O)(=O)c2cccc(S(=O)(=O)N3CCCC3)c2)CC1`, the cytotoxicity was 0.2% (inactive). With `CCOC(=O)c1c(NC(=O)c2cccs2)sc(C)c1CC`, the cytotoxicity is 2.4% (inactive). To `O=C(COC(=O)C(O)c1ccccc1)c1ccc2c(c1)OCCO2` (centres undefined) belongs -14.7% (inactive); to `CCN(CC)S(=O)(=O)c1ccc(OC(C)C)nc1`, -11.5% (inactive).

Take `Cc1cc2ccccc2c(=O)[nH]1`: the cytotoxicity is 3% (inactive). Then `CC(=O)c1ccccc1OCCCN1CCCCC1`, with 1.2% (inactive); and `COc1ccc(C)cc1NC(=O)c1nnn(Cc2cc(C)ccc2C)c1N`, with -4% (inactive). For `c1ccc(Nc2nc(N3CCOCC3)nc(N3CCOCC3)n2)cc1`, the cytotoxicity was 5% (inactive). In the case of `Cc1nc2nc(Cc3ccccc3)nn2c(C)c1Cl`, the cytotoxicity is 0.4% (inactive). As for `N[C@@H](Cc1ccc(O)c(I)c1)C(=O)O`, the cytotoxicity is -4.9% (inactive). In the case of `Cc1cccc(OCCCN2CCCCCC2)c1`, the cytotoxicity was 18.4% (inactive). To `CCOC(=O)/C=C1\NC(C)(C)Cc2cc(OC)c(O)cc21` belongs 5.5% (inactive); to `CC(C)CC(=O)Nc1cccc(-c2cn3ccsc3n2)c1`, 11.7% (inactive). As to `Cc1ccc2[nH]c(=O)c(CN(Cc3ccc4c(c3)OCO4)Cc3nnnn3C3CCCC3)cc2c1`, the cytotoxicity is -0.4% (inactive). To `CCCCN(C)S(=O)(=O)c1ccc(C(=O)Nc2nnc(CSC)o2)cc1` belongs -2% (inactive). `COc1cc(OC)cc(-c2nnc(SCC(=O)N3c4ccccc4Sc4ccccc43)o2)c1`: the cytotoxicity is -24.8% (inactive). To `CCOC(=O)c1ccc(N2C(=O)CC(NC3CCN(C(=O)c4ccc(F)cc4)CC3)C2=O)cc1` (centres undefined) belongs -19.3% (inactive); to `O=C(Nc1ccccc1Cl)c1cnccn1`, -6.1% (inactive). To `Cc1oc2cc(O)ccc2c(=O)c1-c1cnn(-c2ccccc2)c1` belongs 22.6% (inactive). For `Cc1occc1-c1nnc(SCC(=O)N2CCCc3ccccc32)n1Cc1ccco1`, the cytotoxicity is -3.2% (inactive). On to `O=C(Nc1cccnc1)c1ccc(COc2ccccc2Br)o1`, for which the cytotoxicity is 30.3% (inactive). With `O=C(CNS(=O)(=O)c1cccs1)N1CCCC1`, the cytotoxicity was -3.8% (inactive). As for `COC(=O)Cc1csc(N)n1`, the cytotoxicity was -19.5% (inactive). As for `Cc1cc2cc(CN(Cc3ccc4c(c3)OCO4)Cc3nnnn3C3CCCC3)c(=O)[nH]c2cc1C`, the cytotoxicity is 2.4% (inactive). Then `COc1cccc(OC)c1-c1nn2c(-c3ccccc3Cl)nnc2s1`, with 17.5% (inactive); and `COc1ccc(/C(O)=C2/C(=O)C(=O)N(CCN(C)C)C2c2ccccn2)cc1OC` (centres undefined), with -9.5% (inactive); and `CC1(C)OC(=O)C2(Cc3ccccc3N3CCCCC32)C(=O)O1` (centres undefined), with -0.5% (inactive). On to `CCn1c(=O)c(C(=O)Nc2cccnc2)c(O)c2ccccc21`, for which the cytotoxicity is 11.7% (inactive). For the molecule `CCn1c(CN2CCCCCC2=O)nnc1SCc1cnc(-c2ccccc2)s1`, the cytotoxicity is -1.7% (inactive). Then `COc1ccccc1C(=O)N1CCN(S(=O)(=O)Cc2ccccc2)CC1`, with -0.3% (inactive); and `Cc1nc2sc(C(c3ccccc3)N3CCN(CCO)CC3)c(O)n2n1` (centres undefined), with -1.5% (inactive). For the molecule `CCOc1ccccc1C1CC(=O)Nc2cc3c(cc21)OCCO3` (centres undefined), the cytotoxicity was 48.6% (inactive). As for `O=C(Nc1ccc(Nc2ccccc2)cc1)c1ccc(Br)o1`, the cytotoxicity is 93% (active).

Turning to `Fc1ccccc1CSc1nc2ncccc2[nH]1`, the cytotoxicity was -2.9% (inactive).

As to `Cc1nc(N2CCN(C(=O)c3ccco3)CC2)c2c3c(sc2n1)CCC3`, the cytotoxicity is 2.2% (inactive). As for `CCN(CC)S(=O)(=O)c1cccc(-c2nnc(SCC(=O)NC)n2CCc2ccccc2)c1`, the cytotoxicity is -3% (inactive). For the molecule `N#CCc1nc(CSc2nc3ccccc3o2)cs1`, the cytotoxicity is -5.5% (inactive).

Consider `Cc1cccc(C)c1-n1nnnc1S(=O)(=O)Cc1ccccc1Cl`, for which the cytotoxicity is -1.5% (inactive). To `COc1ccc(OC)c(NS(=O)(=O)c2ccc(SC)cc2)c1` belongs 30.3% (inactive). Then `Cc1cnc(NC(=O)c2c(O)c3cccc4c3n(c2=O)CCC4)s1`, with 91.8% (active); and `CCS(=O)(=O)N1CCN(c2ccccc2F)CC1`, with -12.1% (inactive); and `O=C(c1ccco1)N1CCN(C(=O)c2cccn3c(=O)c4c5c(sc4nc23)CCCC5)CC1`, with -9.7% (inactive). Then `COc1ccc(NC(=O)C2CCCN(S(=O)(=O)c3cnc[nH]3)C2)cc1` (centres undefined), with -5.3% (inactive). `O=C(Nc1cnn(Cc2ccccc2)c1)c1cc2nc(-c3ccco3)cc(C(F)(F)F)n2n1`: the cytotoxicity is 24.8% (inactive). To `COc1ccccc1Oc1nc2c(c(=O)n(Cc3ccccc3F)c(=O)n2C)n1C` belongs 18.8% (inactive). Then `COCCOC(=O)c1[nH]c2c(c1C)C(=O)CC(c1ccccc1)C2` (centres undefined), with 71.5% (active). With `COc1ccc(Cl)cc1NC(=O)c1cccnc1`, the cytotoxicity is -1.6% (inactive). In the case of `COCCNC(=O)CN1CCOc2ccccc21`, the cytotoxicity is -4.3% (inactive). To `CCCC(C(=O)NCc1ccco1)N(C(=O)CNS(=O)(=O)c1ccc(Cl)cc1)C1CCCC1` (centres undefined) belongs 2.5% (inactive); to `Cc1cc(NC(=O)CN2CCN(c3ncccn3)CC2)no1`, -2.6% (inactive). To `N#Cc1c(/N=C/N2CCCC2)oc(-c2ccccc2)c1-c1ccccc1` belongs 15.9% (inactive); to `CC(C)Oc1ccccc1C1CC(=O)Nc2cc3c(cc21)OCCO3` (centres undefined), 45.7% (inactive). Then `O=c1cc(-c2ccccc2)[nH]c2nc3ccccc3n12`, with 31.4% (inactive); and `N#Cc1c(-c2ccco2)nc(SCc2ccc(F)cc2)[nH]c1=O`, with 68.9% (active).

Consider `O=C1CC(c2cccc(Cl)c2)Cc2nc(N3CCOCC3)ncc21` (centres undefined), for which the cytotoxicity is -18.3% (inactive). Turning to `COc1ccc(C(=O)CSc2nnc(-c3cc4ccccc4cc3O)n2Cc2ccco2)cc1`, the cytotoxicity was 66.1% (active). To `Cn1c(=O)[nH]c(=O)c2c1nc(CN1CCN(c3cccc(Cl)c3)CC1)n2Cc1ccccc1Cl` belongs 2.2% (inactive); to `COc1cccc(-c2cc(C(=O)N3CCN(c4ncccn4)CC3)c3ccccc3n2)c1`, 15.2% (inactive). To `CCOC(=O)N1CCC(NC(=O)c2cc(S(=O)(=O)N3CCC4(CC3)OCCO4)ccc2F)CC1` belongs -4.2% (inactive); to `CCc1c(C)sc(NC(=O)c2cccs2)c1C(=O)OC(C)C`, 51.6% (active); to `COc1ccc(-c2[nH]c(-c3cccc(OC)c3)nc2SCC(=O)NCc2ccco2)cc1`, 50.4% (active). For the molecule `CSc1nc(N)nc(SCC(=O)c2ccc(C)cc2)c1C#N`, the cytotoxicity is -1% (inactive). To `CCCCC(=O)Nc1cccc2c1C(=O)N(c1ccccc1)C2=O` belongs -0.9% (inactive); to `CCN(CC)CCCN1C(=O)c2oc3ccccc3c(=O)c2C1c1cccc(OC)c1OC` (centres undefined), -9.4% (inactive); to `Cc1nnc2n1N=CC=C(c1ccccc1)S2`, 62% (active). Turning to `O=C(c1ccc(F)cc1)N(Cc1ccccc1)C1CCS(=O)(=O)C1` (centres undefined), the cytotoxicity is -7.8% (inactive). To `CN(C)S(=O)(=O)c1cccc(COC(=O)C2=COCCO2)c1` belongs -1.6% (inactive); to `Clc1ccc(OCc2nc(-c3ccccn3)no2)c(Br)c1`, 13.1% (inactive); to `CCOC(=O)c1[nH]c(C)c(C(=O)Nc2cc(Cl)ccc2C)c1C`, 55% (active). On to `CCOc1ccc(-c2n[nH]c(C)c2Oc2ccccc2OC)c(O)c1`, for which the cytotoxicity is 2.5% (inactive). As for `Cc1ccc2c(c1)c1c3n2CC(=C2C(=O)OC(C)(C)OC2=O)NC3CCC1` (centres undefined), the cytotoxicity was 33.1% (inactive). To `O=C(c1cccc(-c2nnc(-c3ccccc3)o2)c1)N1CCCCC1` belongs 14% (inactive); to `Cc1ccc(N2C(=O)CSC23C(=O)Nc2ccccc23)cc1` (centres undefined), -5.4% (inactive); to `Cc1nn(C)cc1/C=N/O`, -2% (inactive). To `Cc1ccc(C)c(OCC(=O)Nc2nonc2NC(=O)COc2cc(C)ccc2C)c1` belongs 74.3% (active); to `Cn1c(=O)[nH]c(=O)c2c1nc(CN1CCN(c3cccc(Cl)c3)CC1)n2CCCc1ccccc1`, 6% (inactive). To `Cc1cccc(N2CCN(c3cccc(C)c3)C2c2cccnc2)c1` belongs 53.7% (active).

For the molecule `O=C(Nc1ccc(S(=O)(=O)N2CCOCC2)cc1)c1ccc(Br)o1`, the cytotoxicity is -9.2% (inactive). Take `CC(C)(C)NC(=O)C1N(c2cccnc2)C(=O)C2C(C(=O)Nc3ccccc3)C3(C)C=CC21O3` (centres undefined): the cytotoxicity was -15.4% (inactive). Then `CC(=O)N1C(=O)C2(Nc3ccccc3N2)c2ccccc21`, with 2.8% (inactive); and `O=C(CSc1nnc(-c2ccccn2)n1Cc1ccccc1)NC1CCCC1`, with -15.2% (inactive); and `O=C1C(C=Nc2ccccc2O)=C(O)c2ccccc21`, with 13.8% (inactive). For the molecule `Cc1nc(Nc2ccccc2)[nH]c(=O)c1CCC(C)C`, the cytotoxicity was -10.7% (inactive). As to `CCCn1c(NC(=O)c2ccc(Cl)c(S(=O)(=O)N3CCCC3)c2)nc2ccccc21`, the cytotoxicity was 37.6% (inactive). Then `Cc1ccc(Nc2cccccc2=O)cc1`, with -1.6% (inactive); and `Cc1cc(C)n(-c2nnc(C)n2/N=C/c2cc(Br)ccc2OCc2ccccc2)n1`, with 65.2% (active). To `COc1ccccc1Cn1c2nc3ccccc3nc2c2c(=O)n(CC(C)C)cnc21` belongs 5% (inactive); to `COc1ccccc1NC(=O)N(CCN(C)C)Cc1cc2cc(C)ccc2[nH]c1=O`, 19.6% (inactive). Turning to `CCOc1ccc2[nH]c(=O)c(CN(CCOC)C(=O)N3CCOCC3)cc2c1`, the cytotoxicity is 5.7% (inactive).

Take `CN1CCN(c2ccc(NC(=O)c3ccccc3Br)cc2)CC1`: the cytotoxicity is 2.5% (inactive).

In the case of `O=C(c1ccco1)[C@@H]1[C@@H]2C(=O)N(c3ccc(F)cc3)C(=O)[C@@H]2C2c3ccccc3C=CN21` (some centres undefined), the cytotoxicity is 6.6% (inactive). On to `Cc1ccc(C)c(N(CC(=O)NCc2ccc3c(c2)OCO3)C(=O)CCC(=O)Nc2ccccn2)c1`, for which the cytotoxicity is -28% (inactive). Take `CCn1cc(/C=C(/C#N)S(=O)(=O)c2ccccc2)cn1`: the cytotoxicity is 2.3% (inactive). To `COc1ccc(CCNc2oc(COc3ccccc3F)nc2C#N)cc1` belongs 23.7% (inactive); to `N#CC1=C2SCN(c3ccc(F)cc3)CN2C(=O)CC1c1cccc(F)c1` (centres undefined), 1.2% (inactive); to `CCCCN(CCCC)S(=O)(=O)c1ccc(C(=O)Nc2nnc(CSC)o2)cc1`, 70.1% (active).

As to `CN1CCN(Cc2ccc(OCc3ccccc3)cc2)CC1`, the cytotoxicity was 33.9% (inactive).
